Calls of active or inactive are those of the source. Unless noted, no rule for the calls is given here.
What was measured:
[1] = A549 cell viability effects, profiling panel, calcein-AM fluorescence, 48 h, basal (AID 1162); details: higher = more signal; also: test concentration not given here
[2] = adipocyte viability effects, profiling panel, cell-based, 3T3-L1 adipocytes, calcein-AM fluorescence, 48 h, basal (AID 1163); details: 3T3-L1 adipocytes viability, higher = more signal; also: test concentration not given here
[3] = HepG2 cell viability effects, profiling panel, calcein-AM fluorescence, 48 h, basal (AID 1164); details: higher = more signal; also: test concentration not given here
[4] = MM1S cell viability effects, profiling panel, calcein-AM fluorescence, 48 h, basal (AID 1165); details: higher = more signal;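 also: viability of MM1S multiple myeloma cells under basal unstimulated conditions; test concentration not given here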
[5] = basal RPMI8226 viability, no added stimulus, profiling panel, cell-based, calcein-AM fluorescence, 48 h, PK04 Diversity Set (AID 1166); details: RPMI8226 myeloma viability, higher = more signal;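 also: cells grown under basal conditions without added stimulus; test concentration not given here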
[6] = basal HepG2 mitochondrial membrane potential changes, profiling panel, cell-based, JC-1 fluorescence, 24 h, 100 nL compound (AID 1167); details: higher = more signal; also: test concentration not given here
[7] = basal 3T3-L1 adipocyte mitochondrial potential changes, profiling panel, cell-based, JC-1 fluorescence, 3T3-L1 adipocytes, 24 h, 100 nL compound (AID 1168); details: JC-1 mitochondrial fluorescence, higher = more signal, called active from +8 up or from −8 down; also: test concentration not given here
[8] = basal RPMI8226 mitochondrial membrane potential changes, profiling panel, cell-based, JC-1 fluorescence, 24 h, 100 nL compound (AID 1169); details: RPMI8226 myeloma, JC-1 mitochondrial potential fluorescence, higher = more signal; also: test concentration not given here
[9] = basal MM1S mitochondrial membrane potential changes, profiling panel, cell-based, JC-1 fluorescence, 24 h, 100 nL compound (AID 1170); details: higher = more signal; also: test concentration not given here
[10] = A549 lung cancer cell viability effects, profiling panel, resazurin fluorescence, 24 h, PK04 Diversity Set (AID 1171); details: higher = more signal, called active from +8 up or from −8 down; also: test concentration not given here
[11] = HepG2 liver cancer cell viability effects, profiling panel, resazurin fluorescence, 24 h, PK04 Diversity Set (AID 1172); details: higher = more signal; also: test concentration not given here
[12] = basal S. cerevisiae growth modulation, no modifier, primary screen, OD600, strain BY4716, 24 h, basal condition (AID 1173); details: OD600, 24 h, higher = more signal, called active from +8 up or from −8 down
[13] = MM1S myeloma cell viability, profiling panel, resazurin fluorescence, basal, 24 h, PK04 Diversity Set (AID 1174); details: higher = more signal, called active from +8 up or from −8 down;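 also: MM1S multiple myeloma cell line; test concentration not given here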
[14] = target: Dihydroorotate dehydrogenase (quinone), mitochondrial (Plasmodium falciparum (isolate 3D7)) (UniProt Q08210); assay: PfDHODH enzyme inhibitors, primary screen, biochemical, C-terminal His tag, absorbance 600 nm (AID 1175); details: DCIP absorbance 600 nm, higher = more signal, called active from +8 up or from −8 down;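 also: recombinant parasite enzyme with a five histidine tag at its C terminus; test concentration not given here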
Sequence of Dihydroorotate dehydrogenase (quinone), mitochondrial (Plasmodium falciparum (isolate 3D7)) (Q08210 whole entry, looked up): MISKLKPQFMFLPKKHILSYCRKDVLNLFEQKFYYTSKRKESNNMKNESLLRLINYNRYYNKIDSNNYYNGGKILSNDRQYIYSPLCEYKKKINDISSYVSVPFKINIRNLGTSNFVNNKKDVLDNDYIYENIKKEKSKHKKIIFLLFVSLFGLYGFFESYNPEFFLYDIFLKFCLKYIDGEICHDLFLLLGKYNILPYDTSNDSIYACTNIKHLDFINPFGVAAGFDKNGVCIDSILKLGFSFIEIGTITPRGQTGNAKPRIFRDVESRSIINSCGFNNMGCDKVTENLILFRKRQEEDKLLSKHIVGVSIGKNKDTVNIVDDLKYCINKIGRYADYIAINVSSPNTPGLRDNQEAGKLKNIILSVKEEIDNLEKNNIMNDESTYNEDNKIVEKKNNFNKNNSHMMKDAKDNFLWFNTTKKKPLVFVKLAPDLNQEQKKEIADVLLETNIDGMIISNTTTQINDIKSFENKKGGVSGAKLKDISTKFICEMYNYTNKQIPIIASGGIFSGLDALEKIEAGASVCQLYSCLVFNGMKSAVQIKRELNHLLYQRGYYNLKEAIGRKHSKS

[15] = P. aeruginosa biofilm formation inhibitors, primary screen, strain PAO1, LB-PBS medium, absorbance 600 nm (AID 1176); also: test concentration not given here; details: P. aeruginosa PAO1 growth/biofilm, A600, 12 h; higher = more signal
[16] = S. cerevisiae RM11-1a growth modifiers, primary screen, strain RM11-1a, OD600, basal, 24 h (AID 1177); details: OD600, 24 h, higher = more signal, called active from +8 up or from −8 down;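 also: cultures grown under basal conditions with no added stressor; test concentration not given here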
[17] = E. coli acrAB mutant growth effects, primary screen, E. coli filamentation inducers, strain DRC39, OD650, 24 h (AID 1178); details: higher = more signal, called active from +8 up or from −8 down;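 also: growth measured as culture turbidity by optical density at 650 nm; test concentration not given here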
[18] = E. coli acrAB mutant growth effects, primary screen, E. coli filamentation inducers, strain DRC39, OD650, 48 h (AID 1179);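 also: screen aims at cell division blockers that make cells filament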; details: E. coli DRC39 delta-acrAB growth, higher = more signal, called active from +8 up or from −8 down
[19] = RPMI8226 myeloma cell viability, profiling panel, resazurin fluorescence, basal, 24 h, PK04 Diversity Set (AID 1180); details: higher = more signal;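 also: RPMI8826 multiple myeloma cell line at 5000 cells per well; test concentration not given here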
[20] = target: E3 ubiquitin-protein ligase XIAP (Homo sapiens) (UniProt P98170); assay: XIAP binders, primary screen, biophysical, small-molecule microarray, fluorescence 635 nm (AID 1181); details: small-molecule microarray binding, higher = more signal;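 also: score merges 667 nm emission and signal to noise over triplicate slides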
Sequence of E3 ubiquitin-protein ligase XIAP (Homo sapiens) (P98170 whole entry, looked up): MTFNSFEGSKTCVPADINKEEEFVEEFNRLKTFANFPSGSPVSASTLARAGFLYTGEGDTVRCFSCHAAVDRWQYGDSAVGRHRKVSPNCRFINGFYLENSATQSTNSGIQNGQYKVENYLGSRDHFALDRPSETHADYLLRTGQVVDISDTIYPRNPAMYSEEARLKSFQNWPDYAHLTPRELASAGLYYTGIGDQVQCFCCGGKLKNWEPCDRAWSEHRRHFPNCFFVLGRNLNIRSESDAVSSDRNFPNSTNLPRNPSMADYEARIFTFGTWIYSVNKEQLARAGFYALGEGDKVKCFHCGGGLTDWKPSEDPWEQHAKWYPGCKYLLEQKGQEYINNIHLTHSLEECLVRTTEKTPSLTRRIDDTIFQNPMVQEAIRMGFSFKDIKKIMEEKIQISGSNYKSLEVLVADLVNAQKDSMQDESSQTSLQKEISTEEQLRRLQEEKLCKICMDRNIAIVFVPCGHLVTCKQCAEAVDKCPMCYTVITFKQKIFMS

Work on CC(C)C(=C=CC[C@@H](O)c1ccc(OCCO)cc1)C[C@@H](O)COCc1ccccc1 yielded a z-score [1] of 2.2, a z-score [2] of 1.46 and a z-score [3] of 1.2. It also gave a z-score [4] of -0.619, a z-score [5] of 0.471 and a z-score [6] of 1.52. For the same compound, the z-score [7] was 0.404 (inactive), the z-score [8] was -0.147 and the z-score [9] was -1.11. For the same compound, the z-score [10] was 0.343 (inactive), the z-score [11] was 0.932 and the z-score [12] was -2.26 (inactive). For the same compound, the z-score [13] was 0.189 (inactive), the composite z-score [14] was -2.2 (inactive) and the z-score [15] was 0.919 (inactive). For the same compound, the z-score [16] was -2 (inactive), the z-score [17] was 1.38 (inactive) and the z-score [18] was 1.29 (inactive). For the same compound, the z-score [19] was 1.55 and the composite z-score [20] was 0.108.

[N-]=[N+]=Nc1ccccc1[C@@H]1OC(c2ccc(OCCCO)cc2)=N[C@]1(CCS(=O)(=O)c1ccccc1)C(N)=O showed a z-score [1] of -0.811, a z-score [2] of -0.267 and a z-score [3] of -0.554. The z-score [4] was -0.648, the z-score [5] was 0.0806 and the z-score [6] was -2.73. For the same compound, the z-score [7] was -1.91 (inactive), the z-score [8] was -0.0842 and the z-score [9] was -0.305. For the same compound, the z-score [10] was 0.404 (inactive), the z-score [11] was 0.396 and the z-score [12] was -0.0185 (inactive). For the same compound, the z-score [13] was -0.706 (inactive), the composite z-score [14] was 0.796 (inactive) and the z-score [15] was -0.291 (inactive). The z-score [16] was -0.0594 (inactive), the z-score [17] was 0.326 (inactive) and the z-score [18] was -0.397 (inactive). The z-score [19] was -0.699 and the composite z-score [20] was 0.0975.

CCOC(=O)C1=CC[C@@H](c2ccccc2)N(S(=O)(=O)c2ccc(C)cc2)[C@H]1c1ccccc1C showed a z-score [1] of -1.42, a z-score [2] of 0.068 and a z-score [3] of -0.0628. It also gave a z-score [4] of -0.247, a z-score [5] of -0.734 and a z-score [6] of 2.59. The z-score [7] was -0.134 (inactive), the z-score [8] was -0.275 and the z-score [9] was -0.271. The z-score [10] was 2.32 (inactive), the z-score [11] was 1.81 and the z-score [12] was 0.786 (inactive). The z-score [13] was 0.336 (inactive), the composite z-score [14] was -0.494 (inactive) and the z-score [15] was -0.377 (inactive). The z-score [16] was -0.59 (inactive), the z-score [17] was -0.502 (inactive) and the z-score [18] was 0.3 (inactive). The z-score [19] was 0.686 and the composite z-score [20] was -0.0239.

Compound CC(C)C[C@@H]1NC(=O)[C@@H]2C[C@H](C(=O)NCc3ccc(F)cc3)[C@H](c3cccc(OCCO)c3)N2C1=O has a z-score [1] of 1.21, a z-score [2] of -0.613 and a z-score [3] of 0.259. For the same compound, the z-score [4] was 1.04, the z-score [5] was 0.828 and the z-score [6] was 1.9. For the same compound, the z-score [7] was 0.0605 (inactive), the z-score [8] was -0.0212 and the z-score [9] was -0.657. For the same compound, the z-score [10] was 0.234 (inactive), the z-score [11] was 0.137 and the z-score [12] was -0.929 (inactive). For the same compound, the z-score [13] was 0.279 (inactive), the composite z-score [14] was -1.26 (inactive) and the z-score [15] was 0.475 (inactive). For the same compound, the z-score [16] was -0.694 (inactive), the z-score [17] was 1.46 (inactive) and the z-score [18] was 1.48 (inactive). The z-score [19] was 0.919 and the composite z-score [20] was -0.052.

With COC(=O)C(CC#Cc1ccc2c(c1)[C@]1(C(=O)N2)[C@H](C(=O)Nc2nc3ccccc3s2)[C@H]2C(=O)O[C@H](c3ccccc3)[C@H](c3ccccc3)N2[C@@H]1c1ccc(O)cc1)C(=O)OC the z-score [1] was 0.567, the z-score [2] was 0.823 and the z-score [3] was 1.49. For the same compound, the z-score [4] was -1.15, the z-score [5] was -3.43 and the z-score [6] was -2.74. The z-score [7] was -0.383 (inactive), the z-score [8] was -1.31 and the z-score [9] was -0.561. For the same compound, the z-score [10] was 0.502 (inactive), the z-score [11] was 0.793 and the z-score [12] was -0.0312 (inactive). The z-score [13] was 0.792 (inactive), the composite z-score [14] was -0.72 (inactive) and the z-score [15] was 1.23 (inactive). For the same compound, the z-score [16] was 0.698 (inactive), the z-score [17] was -0.0857 (inactive) and the z-score [18] was -0.169 (inactive). For the same compound, the z-score [19] was -2 and the composite z-score [20] was 0.208.

C=CCNC(=O)[C@H]1[C@@H]2C(=O)O[C@@H](c3ccccc3)[C@@H](c3ccccc3)N2[C@@H](c2ccccc2OCCO)[C@]12C(=O)Nc1ccc(C#CCCO)cc12 showed a z-score [1] of 0.126, a z-score [2] of 1.04 and a z-score [3] of -0.543. It also gave a z-score [4] of -2.03, a z-score [5] of -1.91 and a z-score [6] of -0.651. The z-score [7] was -0.936 (inactive), the z-score [8] was -0.953 and the z-score [9] was -0.31. For the same compound, the z-score [10] was -0.685 (inactive), the z-score [11] was -0.349 and the z-score [12] was 1.22 (inactive). The z-score [13] was -0.942 (inactive), the composite z-score [14] was 2.6 (inactive) and the z-score [15] was 0.462 (inactive). For the same compound, the z-score [16] was 2.33 (inactive), the z-score [17] was -0.393 (inactive) and the z-score [18] was -0.445 (inactive). For the same compound, the z-score [19] was -0.969 and the composite z-score [20] was 1.02.

With COc1cc2c(cc1O)C(c1cccs1)N(C)CC2 (stereo not given) the z-score [1] was -0.416, the z-score [2] was -0.344 and the z-score [3] was 0.448. The z-score [4] was 0.405, the z-score [5] was 0.586 and the z-score [6] was -1.13. For the same compound, the z-score [7] was -0.0427 (inactive), the z-score [8] was -0.0651 and the z-score [9] was -1.06. The z-score [10] was -0.568 (inactive), the z-score [11] was -0.493 and the z-score [12] was 1.11 (inactive). For the same compound, the z-score [13] was -1.55 (inactive), the composite z-score [14] was -8.08 (active) and the z-score [15] was 0.282 (inactive). The z-score [16] was -0.225 (inactive), the z-score [17] was 0.34 (inactive) and the z-score [18] was 0.597 (inactive). It also gave a z-score [19] of -0.468 and a composite z-score [20] of 0.0682.

O=C1O[C@H](c2ccccc2)[C@H](c2ccccc2)N2[C@H]1[C@@H](C(=O)N1CCCCCCC1)[C@]1(C(=O)Nc3ccc(C#CCCO)cc31)[C@H]2c1ccccc1OCCO showed a z-score [1] of 0.405, a z-score [2] of 0.911 and a z-score [3] of 0.518. The z-score [4] was -1, the z-score [5] was -3.71 and the z-score [6] was 0.42. For the same compound, the z-score [7] was 0.757 (inactive), the z-score [8] was -1.3 and the z-score [9] was -1.11. The z-score [10] was 0.458 (inactive), the z-score [11] was -0.118 and the z-score [12] was 1.09 (inactive). The z-score [13] was -1.12 (inactive), the composite z-score [14] was 0.929 (inactive) and the z-score [15] was 1.15 (inactive). For the same compound, the z-score [16] was 2.99 (inactive), the z-score [17] was -0.805 (inactive) and the z-score [18] was -0.106 (inactive). For the same compound, the z-score [19] was -2.97 and the composite z-score [20] was 2.87.

C=C(C)[C@@H]1CC=C(C(O)C2C=CC3C(=O)N(c4ccccc4)C(=O)C3N2Nc2ccccc2)CC1 (stereo not given in full) showed a z-score [1] of 1.62, a z-score [2] of -0.63 and a z-score [3] of 1.16. It also gave a z-score [4] of -0.646, a z-score [5] of -1.05 and a z-score [6] of -1.95. The z-score [7] was -0.27 (inactive), the z-score [8] was -0.45 and the z-score [9] was -0.31. The z-score [10] was 0.296 (inactive), the z-score [11] was -0.126 and the z-score [12] was -1.81 (inactive). For the same compound, the z-score [13] was 0.272 (inactive), the composite z-score [14] was -0.376 (inactive) and the z-score [15] was 1.6 (inactive). The z-score [16] was 0.367 (inactive), the z-score [17] was 0.195 (inactive) and the z-score [18] was -0.0871 (inactive). It also gave a z-score [19] of 0.37 and a composite z-score [20] of 0.0997.

Reference: PubChem BioAssay
